Laboratory results: PubChem BioAssay AID492992 (Johns Hopkins Ion Channel Center, 2010)
In all, about 4,900 compounds went through this assay and about 2,100 (43%) were called active.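 Rule for the calls: active = thallium signal inhibited by more than 5 SD of the compound-free buffer control wells, on both duplicate plates; inactive = the rest.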 The set was probably picked from earlier hits. The full list was thinned out, with actives kept by preference.

Target: Potassium channel subfamily K member 9 (Homo sapiens) (UniProt Q9NPC2)
Experiment: KCNK9 potassium channel inhibitors, confirmation, HEK293 cells, thallium flux, duplicate (AID 492992);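 for inhibition: 0% = assay buffer control wells without compound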
Conditions: FluxOR thallium flux fluorescence, at 10 µM; active compounds read high

Potassium channel subfamily K member 9 (Homo sapiens), sequence (Q9NPC2 whole entry, looked up): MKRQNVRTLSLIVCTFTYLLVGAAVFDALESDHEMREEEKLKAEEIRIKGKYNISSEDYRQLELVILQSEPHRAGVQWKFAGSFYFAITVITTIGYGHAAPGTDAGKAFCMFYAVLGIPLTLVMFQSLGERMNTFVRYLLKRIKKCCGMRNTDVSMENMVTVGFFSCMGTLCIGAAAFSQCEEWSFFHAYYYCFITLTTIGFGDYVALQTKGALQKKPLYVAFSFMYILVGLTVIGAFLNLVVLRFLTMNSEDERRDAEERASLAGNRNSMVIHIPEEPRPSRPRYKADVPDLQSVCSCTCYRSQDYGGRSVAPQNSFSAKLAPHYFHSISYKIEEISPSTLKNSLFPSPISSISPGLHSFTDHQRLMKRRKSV

Question: How did the inhibition turn out when CC(C)(C)c1ccc(CN2C(=O)CN=C(c3ccccc3)c3ccccc32)cc1 was run?
Answer: 59% (active)

Question: With CCOC(=O)C1SC2(C(F)(F)C(F)F)CC1(O)c1c(c(OC)c3occc3c1OC)O2 (stereo unspecified) as the molecule, how does the inhibition read?
Answer: 23.5% (active)

Question: Which inhibition does the source give for CC(C)(C)c1ccc(OC(=O)N2CCCCC2)cc1 here?
Answer: inactive

Question: With CC(C)n1c(=O)c(C=Nc2ccc(Br)cc2)c(O)n(Cc2ccco2)c1=O as the molecule, how does the inhibition read?
Answer: inactive

Question: With CCCCCCCCCCCCn1ccc(=N)cc1 as the molecule, how does the inhibition read?
Answer: 52.5% (active)

Question: How did the inhibition turn out when CCCCCCN=C(CC)c1c(O)n(CCCC)c(=O)[nH]c1=O was run?
Answer: 46.5% (active)
